From PubChem BioAssay
SARS PLP yeast = qHTS of Yeast-based Assay for SARS-CoV PLP. S. cerevisiae expressing SARS-CoV PLpro, growth rescue. Potency, µM (titrated, usually from 32.9 µM), for the others: at the top dose activity, positive = growth rescue, usual class: activators. 0.19% of 330,000 active. AID 485353, 2010; also: potency is read from the fitted curve at half-maximal effect; 0% is about no effect; nearly all actives have a fitted effect of over 55% in size
NS1 inh = qHTS Assay for Inhibitors of Influenza NS1 Protein Function | Potency, µM (doses to about 46.1 µM), for inactives: top-dose activity, positive = more growth | 0.4% of 270,000 active | AID 2326, 2010; also: potency is read from the fitted curve at half-maximal effect; actives are rising curves; nearly all actives have a fitted effect of over 50% in size
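Growth recovery, yeast-based: influenza A NS1 expressed in S. cerevisiae causes slow growth, and suppressors are detected by OD600. The parent strain without NS1 is used as positive control.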
Cycloheximide cs = Cycloheximide Counterscreen for Small Molecule Inhibitors of Shiga Toxin; AID 2314, 2010; cell reporter, cycloheximide protein synthesis inhibition counterscreen; max response, %; 12% of 300,000 active; in the data active = max response mostly above about 13%, no sharp cut-off; inactive = mostly below about 14%; also: read at 38.3 µM for the half of the compounds with a filed dose; 0% is about no effect
Shiga inhibitor = A qHTS for Small Molecule Inhibitors of Shiga Toxin. inhibition, % at 38.7 µM. 9.2% of 290,000 active. Vero cells, Shiga toxin protein synthesis inhibition reporter; in the data active = inhibition mostly above about 28%, no sharp cut-off; inactive = mostly below about 43%; also: 0% is about no effect
* marks the source's active call; other numbers are inactive results; ? = inconclusive; . = no result given; + = active, no number. Hits are enriched below; roughly 12% of the tested compounds scored in any of these assays. Unless noted, calls follow the shape of the full dose curve.

SMILES	SARS PLP yeast	NS1 inh	Cycloheximide cs	Shiga inhibitor
O=C(/C=C/c1cccc(Br)c1)NCc1ccncc1	5%	.	-2	-11
CC(=O)Nc1ccc(-c2csc(NNC(=O)c3ccccc3)n2)cc1	0%	?	13	25
Cc1ccc(SCc2nnc(N)s2)cc1	13%	5%	10*	0
COc1ccc(NC(=O)c2ccc[n+]([O-])c2)cc1	11%	24%	-2	13
CC(C)(C)S(=O)(=O)/C(C#N)=C/c1sccc1C1OCCO1	0%	5%	-1	-6
Clc1ccc(/C=N/Nc2ccccn2)cc1	-1%	.	53*	108*
O=C(NNc1nc2ccccc2s1)Nc1ccc(F)cc1	-1%	?	62*	85*
Cc1cccnc1N(C(=O)Nc1cccc(Cl)c1)C1=NCC(C)(C)S1	?	-37%	-1	12
C=CCNc1ncnc2c1cnn2-c1ccc(C)cc1C	-7%	-4%	25*	67*
O=C(COC(=O)C(O)c1ccccc1)c1ccc2c(c1)OCCO2 (stereo not given)	9%	9%	32*	103*
CC(C)NC(=S)Nc1ccc(S(=O)(=O)Nc2ncccn2)cc1	10%	4%	6	-10
CC(C)(C)c1nnc(NC(=O)Cc2ccccc2[N+](=O)[O-])s1	-9%	5%	-3	13
CCOC(=O)/C(=N/Nc1ccc(OC)cc1)N1CCCc2ccccc21	-2%	-52%	21	41*
CCOC(=O)N/N=C(\C)c1ccc(C)o1	2%	4%	12	27
S=C(Nc1ccc(Oc2ccccc2)cc1)N1CCN(c2ccccn2)CC1	-1%	3%	6	-9
COCCn1c(=NC(=O)C(C)(C)C)sc2cc([N+](=O)[O-])ccc21	14%	7%	19*	9
COc1ccc(CC(=O)O/N=C(\N)c2ccc(OC)cc2)cc1	-3%	-31%	64*	71*
Cc1noc(NS(=O)(=O)c2ccc(N/C=C/C(=O)c3ccc(F)cc3)cc2)c1C	-1%	.	33*	69*
Cc1cnc(NC(=O)CCCNC(=O)c2ccc(Cl)cc2)s1	0%	.	.	.
COc1ccc2oc(=N)c(C(=O)Nc3cccc(C)c3C)cc2c1	12%	1%	30*	49*
CCc1nnc(NC(=O)CSc2nc(C)nc3c2c(=O)n(C)c(=O)n3C)s1	-3%	9%	2	-4
O=C(CCc1nc2ccccc2s1)N1CCN(c2ccccc2)CC1	-1%	.	-3	-7
C/C(CC(=O)Nc1ccc(F)cc1F)=N\NC(=O)C(=O)N1CCCCC1	-1%	-4%	40*	65*
O=C1CS/C(=N/N=C/c2ccccc2)N1Cc1ccco1	-2%	-8%	25*	45*
CC[n+]1c(/C=C2\Sc3ccccc3N2C)ccc2cccc(C)c21	-5%	-74%	-4	-17
SMILES	SARS PLP yeast	NS1 inh	Cycloheximide cs	Shiga inhibitor
Cc1ccc2cc(NC(=O)c3ccccc3)ccc2n1	-4%	-47%	47*	67*
CCCN1CCN(CC(=O)Nc2nncs2)CC1	7%	0%	-2	-4
CCOC(=O)c1c(NC(=O)Cn2cnc3scc(-c4ccc(C)cc4)c3c2=O)sc(C)c1C	3%	?	-2	-11
COc1ccccc1-c1c(-c2ccc(OCC(=O)NN)cc2O)n[nH]c1C(F)(F)F	0%	?	-3	4
CCOC(=O)C1CCCN(C(=O)CSc2ccccc2)C1 (stereo not given)	-10%	0%	43*	64*
O=C(N/N=C/c1ccc2c(c1)OCO2)c1cccc(NC(=O)c2ccccc2Cl)c1	3%	7%	12	48*
CC(C)(CNC(=O)CCNC(=O)c1ccc(Br)cc1)N1CCOCC1	-2%	.	.	.
O=C(COc1ccccc1)Nc1ccc2c(c1)nc1n2CCOC1	0%	-20%	20	134*
c1ccn(-c2ccc(N3CCOCC3)cc2)c1	5%	-32%	38*	49*
COc1ccc(C(=O)OCC(=O)c2ccc3c(c2)NC(=O)CO3)cc1OC	0%	.	.	.
CC(=O)c1ccc(-n2c(C)ccc2-c2ccccc2)cc1	-14%	-6%	29*	32
CC(Sc1ccccc1)C(=O)Nc1ccc(N2CCOCC2)cc1 (stereo not given)	13%	6%	9	34
O=C(COC(=O)/C=C/c1ccc2c(c1)OCO2)Nc1ccc(S(=O)(=O)N2CCCC2)cc1	-5%	6%	-2	14
COC(=O)c1ccc(-n2c(C)ccc2-c2ccccc2)cc1	-44%	-34%	14*	2
CC(=O)Nc1ccc(NC(=O)c2ccccc2C)cc1	-6%	-2%	13	24
COc1ccc2nc(C)cc(N/N=C/c3cccc(OC)c3O)c2c1	-9%	-52%	10	14
O=C(NCCC(=O)N1CCNC1=O)OCc1ccccc1	5%	3%	1	49
O=C(NCCCN1CCc2ccccc2C1)Nc1ccc(Br)cc1	3%	-2%	23*	-9
Cc1ccccc1/C(N)=N/OC(=O)c1cccs1	-77%	-48%	27*	61*
Cc1ccc(C2C(=O)N(C3CCCC3)CC(=O)N2C2CCCCC2)cc1 (stereo not given)	-2%	-5%	-6	-9
COc1cccc2sc(Nc3nnc(-c4ccccc4Cl)o3)nc12	-36%	-127%	0	-3
CN(C)c1ccc(Nc2ccc([N+](=O)[O-])cn2)cc1	-1%	-25%	34*	132*
COc1ccc2c(c1OC)C(=O)OC2Nc1nc(-c2cccc([N+](=O)[O-])c2)cs1 (stereo not given)	-6%	-47%	57*	43*
CC(=O)c1ccc(-c2c(C)cc3oc(=O)cc(-c4ccccc4)c3c2C)cc1	7%	.	30*	+
CC(=O)Nc1ccc2nc(NC(=O)COc3ccccc3)sc2c1	-1%	.	15	25
SMILES	SARS PLP yeast	NS1 inh	Cycloheximide cs	Shiga inhibitor
CC1CCCCN1C(=O)c1ccc(C(=O)c2ccccc2)cc1 (stereo not given)	-2%	.	.	.
CN(CCCS(=O)(=O)[O-])c1ccc(/C=C/c2ccc3ccccc3[n+]2C)cc1	-1%	-1%	8	19
Cc1nc(/C(N)=N/OC(=O)c2ccccc2Cl)c(C(F)(F)F)o1	-2%	-8%	52*	91*
O=C(Nc1ccc(F)cc1F)c1csc(-c2cccs2)n1	-4%	.	48*	118*
COc1ccc(C(=O)Nc2cccc(OC(=O)c3ccco3)c2)cc1	-7%	-12%	20*	44
O=C(O)c1cccc(N/N=C/c2sc(N3CCOCC3)nc2-c2ccccc2)c1	-2%	?	128*	176*
Cc1ccc2sc(N(CCCN(C)C)C(=O)c3nc4ccccc4s3)nc2c1C	0%	.	-13	-26
CCCN1C(=O)/C(=C/c2ccc(C)s2)NC1=S	25%	-7%	20*	38
CCOC(=O)C1CCCN(C(=O)CC(C)c2ccccc2)C1 (stereo not given)	3%	3%	101*	169*
CC(=O)Nc1cccc(NC(=O)c2ccc(C)c([N+](=O)[O-])c2)c1	-1%	.	26*	41
COC(=O)CCC(NC(=O)c1cc(-c2ccc3c(c2)OCCO3)oc1C)C(=O)OC (stereo not given)	5%	-22%	16	18
Cc1ccc(S(=O)(=O)CCC(=O)OCCOc2cccc(Br)c2)cc1	4%	.	.	.
CCCCOC(=O)n1c(=O)oc2ccccc21	-5%	-11%	26*	44
COC(=O)c1sccc1N/N=C/c1cccc(Oc2ccccc2)c1	3%	7%	40*	38*
Cc1nnc2n(c1=O)C(CS(=O)(=O)c1ccc3ccccc3c1)CS2 (stereo not given)	2%	.	14	-2
